Source: PubChem
Rows were chosen to be rich in hits. Some 4% of all compounds tested hit in one or more screens of this group.
Peg3 prom inh: Peg3 promoter activity inhibition. 360,000 tested, 1.7% active. HeLa PEG-Prom luciferase reporter, luminescence, overnight. inhibition, % at 20 µM;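 active = inhibition of at least 50% at 20 µM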
TROY NFkB inh: TROY signaling inhibition; Q293 LMP1-TROYcd NF-kB luciferase reporter, 4 h; inhibition, % at 10 µM; 360,000 tested, 0.98% active; AID 1347056;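 active = compounds whose plate-normalised and pattern-corrected inhibition of the luciferase reporter signal at the single screening dose is 50% or more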
KKLEB tox: CF airway cell cytotoxicity counter-screen. KKLEB CF airway cells viability, ATPlite luminescence, overnight; active compounds read low; cells stimulated with P. aeruginosa culture filtrate. activity change (cytotoxicity), % at 5 µM. 360,000 tested, 0.36% active. AID 602141;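 active = corrected activity change at or below -50% at 5 µM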
CF NFkB block: inhibitors of cystic fibrosis induced NF-kB. KKLEB NF-kB-GFP reporter, PAF-induced, GFP fluorescence overnight. 360,000 tested, 0.86% active. inhibition, % at 5 µM. AID 588850;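 active = at least 50% inhibition at 5 µM, scaled per plate between neutral and stimulator controls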;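 note: PAF is a Pseudomonas aeruginosa culture filtrate used as stimulus; plate controls were PAF-stimulated DMSO wells for no effect and unstimulated DMSO wells for full effect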
TWEAK-Fn14 inh: TWEAK-Fn14 signaling inhibition. TWEAK-stimulated Fn14 reporter cells, luciferase luminescence, 8 h. 360,000 tested, 2% active. inhibition, % at 10 µM; in the data active = inhibition above about 50%
HIF-2a inh: HIF-2a inhibition; inhibition, % at 18.8 µM; 360,000 tested, 0.72% active; 786-0 RCC cells HIF-2a reporter, luciferase luminescence, overnight; AID 624352;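 active = inhibition of the luminescence signal of 40% or more relative to plate controls, in a single-dose primary screen at 18.75 µM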
Mdm2-MdmX confirm: Mdm2/MdmX (human) interaction inhibition, confirmed | SaOS-2 split-luciferase Mdm2/MdmX complementation, luminescence | 740 tested, 99% active | inhibition, % at 8 µM | shares compounds with HIF-2a inh | AID 504601;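 active = mean inhibition of the luminescence signal across two replicates at or above 26 percent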
Target sequence (O15151 whole entry, looked up): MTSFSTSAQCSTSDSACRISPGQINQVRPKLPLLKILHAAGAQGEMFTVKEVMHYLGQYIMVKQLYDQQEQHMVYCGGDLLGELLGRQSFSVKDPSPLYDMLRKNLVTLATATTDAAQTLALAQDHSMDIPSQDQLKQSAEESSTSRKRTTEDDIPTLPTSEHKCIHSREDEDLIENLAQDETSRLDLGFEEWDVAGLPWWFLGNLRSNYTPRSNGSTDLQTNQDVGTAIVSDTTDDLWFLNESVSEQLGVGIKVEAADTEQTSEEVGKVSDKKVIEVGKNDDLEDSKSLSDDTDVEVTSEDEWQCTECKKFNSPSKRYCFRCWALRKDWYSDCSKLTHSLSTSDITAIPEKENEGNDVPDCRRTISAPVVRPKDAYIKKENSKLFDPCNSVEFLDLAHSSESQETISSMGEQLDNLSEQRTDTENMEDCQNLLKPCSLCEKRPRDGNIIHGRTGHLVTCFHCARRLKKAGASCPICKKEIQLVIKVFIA
Target sequence (Q00987 whole entry, looked up): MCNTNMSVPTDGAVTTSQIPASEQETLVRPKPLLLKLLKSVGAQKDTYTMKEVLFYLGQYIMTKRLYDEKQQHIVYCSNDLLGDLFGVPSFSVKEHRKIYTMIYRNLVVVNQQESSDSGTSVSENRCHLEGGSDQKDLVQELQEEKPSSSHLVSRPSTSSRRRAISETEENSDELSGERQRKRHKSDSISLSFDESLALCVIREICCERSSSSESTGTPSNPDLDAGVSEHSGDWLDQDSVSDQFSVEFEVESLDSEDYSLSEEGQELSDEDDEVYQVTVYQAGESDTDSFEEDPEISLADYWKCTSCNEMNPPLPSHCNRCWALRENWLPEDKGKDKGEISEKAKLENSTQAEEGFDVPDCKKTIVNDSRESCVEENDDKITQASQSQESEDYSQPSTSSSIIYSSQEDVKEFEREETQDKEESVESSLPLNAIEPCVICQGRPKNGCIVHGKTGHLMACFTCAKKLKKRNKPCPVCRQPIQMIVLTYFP
HIF-2a conf: HIF-2a inhibition, single concentration confirmation. AID 651580. 1,800 tested, 56% active. 786-0 RCC cells, HIF-2a luciferase reporter luminescence, overnight. shares compounds with HIF-2a inh. inhibition, % at 18.8 µM;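 active = mean inhibition across four replicates of at least 40 percent at the single tested concentration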
HIF-1a cs: HIF-1a inhibition counter-screen for HIF-2a hits | shares compounds with HIF-2a inh | MiaPaCa-2 HIF-1a luciferase reporter, desferoxamine, overnight | inhibition, % at 18.8 µM | 1,800 tested, 72% active | AID 651589;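 active = mean inhibition of the reporter signal across four replicates at the single tested dose of 50% or more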
The depositor's hits bear a star; x = not tested or not shown.

SMILES | Peg3 prom inh | TROY NFkB inh | KKLEB tox | CF NFkB block | TWEAK-Fn14 inh | HIF-2a inh | HIF-2a conf | HIF-1a cs | others
CCCCCCCCN1C(=O)[C@H](CC(=O)N2CCSCC2)C[C@@]2(C(=O)OC)CCCCC=C12 | x | 4 | x | x | 6 | 10 | x | x
CCOC(=O)N1CCN(S(=O)(=O)c2ccc(C(=O)Nc3sc4c(c3C(=O)OC)CCN(C)C4)cc2)CC1 | 110* | -10 | -20 | -38 | -20 | 61* | 26 | 90*
CCOC(=O)C1=C(C)NC2=C(C(=O)CC(c3cccs3)C2)C1c1cccs1 (stereo not given) | 20 | 8 | -6 | 16 | 23 | 46* | 52* | 63*
Cc1ccc(S(=O)(=O)c2ccc([N+](=O)[O-])cn2)cc1 | 107* | 59* | -72* | 96* | 68* | 83* | 62* | 65* | Mdm2-MdmX confirm=103*
CC(C)c1nc2sc3c(c2c(=O)[nH]1)CC(C)(C)OC3 | 0 | -7 | -4 | 7 | 12 | 9 | x | x
O=C(NCc1cccc(Cl)c1)C1Cc2c(-c3ccccc3)ccnc2O1 (stereo not given) | 11 | -8 | -1 | -20 | 9 | 1 | x | x
Cc1ccc(C(=O)OCn2ncc(Cl)c(Cl)c2=O)cc1 | 102* | 68* | -94* | 92* | 106* | 92* | 98* | 107*
O=C(Cc1ccc(S(=O)(=O)N2CCOCC2)s1)OCc1ccc(Cl)cc1 | -55 | 0 | 2 | 25 | -16 | 7 | x | x
CC12C=CC(=O)C=C1CCC1C2C(=O)C[C@@]2(C)C1CCC2(O)C(=O)CO (stereo not given in full) | -10 | -2 | 1 | 12 | -7 | 2 | x | x
CCOC(=O)C1CCCN(C(=O)Cn2nc(C)n3c(cc4c(OC)cccc43)c2=O)C1 (stereo not given) | -5 | -10 | 6 | -10 | -5 | -5 | x | x
FC(F)(F)c1nc2nccnc2[nH]1 | 12 | -3 | -8 | -6 | 6 | 2 | x | x
CC(=O)N[C@@H](Cc1c[nH]c2ccccc12)C(=O)OCc1cc(C(F)(F)F)cc(C(F)(F)F)c1 | 8 | 5 | 19 | -13 | -12 | 10 | x | x
S=C1CC2CCCC(C2)N1 (stereo not given) | -3 | 2 | -3 | -7 | 23 | -1 | x | x
O=C(Nc1ccc(NC(=S)NC(=O)c2ccco2)cc1)c1ccc(Br)cc1 | 12 | 37 | -15 | 23 | 5 | 57* | 64* | 12
Cn1nnnc1Sc1ncnc2scc(-c3ccc(Cl)cc3)c12 | 95* | 64* | -43 | 30 | 75* | 86* | 99* | 102* | Mdm2-MdmX confirm=103*
O=C(Nc1nc2c(s1)CN(Cc1ccccc1)CC2)C1CCC1 | -94 | -22 | -10 | -27 | 4 | -134 | x | x
COc1ccc(N(C)S(=O)(=O)c2ccc(Cl)c(C(=O)NCC(C)(C)N3CCOCC3)c2)cc1 | -3 | 13 | 5 | -17 | 14 | -1 | x | x
Cc1c(CCC(=O)N[C@@H](CC(C)C)C(=O)O)c(=O)oc2cc3oc4c(c3cc12)CCCC4 | -59 | -3 | 4 | -18 | 38 | 65* | 75* | 38
Cc1nc2c(OCc3ccccc3)cccn2c1N(C)C(=O)C1CCCCC1 | 12 | -11 | 19 | -20 | 0 | 14 | x | x
CCC(=O)N1CCN(c2ccc(NC(=O)c3ccc([N+](=O)[O-])o3)cc2)CC1 | 106* | -15 | -21 | 56* | -1 | 61* | 31 | 74*
CC(/C=N/n1c(-c2cccnc2)n[nH]c1=S)=C\c1ccccc1 | 8 | 19 | 14 | 12 | 6 | -7 | x | x
CCN(c1ccccc1)S(=O)(=O)c1ccc(Cl)c(NC(=O)Nc2ccc(Cl)cc2C#N)c1 | 9 | -26 | -14 | 28 | 25 | -90 | x | x | Mdm2-MdmX confirm=103*
CC(=O)Nc1ccc(OS(=O)(=O)c2ccc(C)cc2C)cc1 | 7 | -7 | -16 | 0 | -20 | 80* | 88* | 34
CCC(OC(=O)c1ccc(S(C)(=O)=O)c([N+](=O)[O-])c1)C(=O)NC1C2CC3CC(C2)CC1C3 (stereo not given) | 96* | 41 | -74* | 104* | 100* | 81* | 18 | 105*
COc1ccc(OC)c(Nc2ncnc3ccccc23)c1 | -7 | -11 | -2 | 11 | -8 | -9 | x | x
SMILES | Peg3 prom inh | TROY NFkB inh | KKLEB tox | CF NFkB block | TWEAK-Fn14 inh | HIF-2a inh | HIF-2a conf | HIF-1a cs | others
CC1CCc2c(sc3ncn(CC(=O)N=Nc4c(O)[nH]c5ccccc45)c(=O)c23)C1 (stereo not given) | 39 | -10 | 14 | -1 | -1 | 21 | x | x
CCCCCNC(=O)C1C(=O)Nc2ccccc2C(=O)N1c1ccc(OC)cc1 (stereo not given) | x | x | x | x | x | 3 | x | x
Cc1cc(NC(=O)c2ccccc2C)ccc1NC(=O)c1ccccc1Cl | -20 | 6 | -6 | -6 | 25 | -49 | x | x
CC(=O)N1CCN(c2ccc(NCc3ccc(C)s3)cc2)CC1 | -26 | 4 | -8 | 15 | 6 | -26 | x | x
Nc1cc(OC(=O)c2ccc(F)cc2)nn1S(=O)(=O)c1ccccc1 | 16 | 30 | 0 | 5 | 1 | 53* | -8 | 5
O=C1C=C(c2ccccc2)C(=O)N1Nc1ccccc1 | 96* | -10 | 19 | 45 | -1 | 77* | 56* | 30
COc1cccc(N(C(=O)CCl)C(C(=O)NCCc2ccccc2)c2cccs2)c1 (stereo not given) | 109* | -13 | -90* | 94* | 59* | 93* | 98* | 107*
COCCn1c(C)cc(C(=O)CSc2nc(C)c(C)c(C)n2)c1C | -2 | 15 | 15 | -19 | 8 | -3 | x | x
COC(=O)c1cc(=O)n(Cc2ccc3c(c2)OCO3)c(=Nc2ccc(F)c(Cl)c2)s1 | 57* | -5 | -15 | 44 | 31 | 53* | 6 | 59*
O=S1(=O)C=C(Sc2nnc(-c3ccccc3)o2)c2ccccc21 | 110* | 62* | -72* | 97* | 103* | 95* | x | x | Mdm2-MdmX confirm=100*
C[C@H](CO)N1C[C@H](C)[C@@H](CN(C)S(C)(=O)=O)Oc2ccc(NC(=O)CCC(F)(F)F)cc2C1=O | -8 | 0 | 1 | -1 | -1 | 14 | x | x
CCN(CC)CCOc1ccc2c(c1)C(=NO)c1cc(OCCN(CC)CC)ccc1-2 | 107* | -24 | -26 | 15 | -67 | 54* | 33 | 107*
Cc1cccc(CS(=O)(=O)c2ncc(Cl)c(C(=O)Nc3c(C)cccc3C)n2)c1 | 103* | 67* | -66* | 98* | 90* | 47* | 68* | 90* | Mdm2-MdmX confirm=103*
NCCCn1cnc2ccccc21 | 4 | 0 | 2 | 8 | 11 | 47* | 1 | 25
